Over roughly 16,000 sequences, “rpm ratio (pull-down/input)” has its median near 0.5; the highest 2% begin near 5.5. This is one part of a sample in which the highest values are shown more often than they occur.

The assay addresses T1, MBP-FoxP3dN (Mus musculus, UniProt Q99JB6 188-423).
T1 sequence: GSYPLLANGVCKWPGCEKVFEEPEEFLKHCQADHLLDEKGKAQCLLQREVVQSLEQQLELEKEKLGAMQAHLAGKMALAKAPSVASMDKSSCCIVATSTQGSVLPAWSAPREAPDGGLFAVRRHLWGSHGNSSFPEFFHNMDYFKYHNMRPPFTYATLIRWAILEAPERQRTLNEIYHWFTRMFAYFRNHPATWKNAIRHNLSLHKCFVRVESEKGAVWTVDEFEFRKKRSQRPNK
Description: PD-seq (MBP pull-down with sequencing); 20 mM Tris-HCl pH 7.5, 100 mM NaCl, 1.5 mM MgCl2, 0.4 uM protein, 0.1 uM dsDNA library, 30 min, room temperature, amylose pull-down; high values mean tight binding. Particulars: protein: recombinant; tags: His6-MBP; chain copies: 2; dsDNA, one strand shown. An outline of the steps:
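Binding is the reads-per-million enrichment of pull-down relative to input, pooled across replicates. For this, 0.4 µM His6-MBP-tagged mouse FoxP3 or FoxP1 fragment lacking the N-terminus, made in E. coli, was incubated with 0.1 µM Klenow-filled double-stranded degenerate DNA library for 30 min at room temperature in Tris pH 7.5 buffer with NaCl and MgCl2. Complexes bound to amylose resin were washed three times before proteinase K released the DNA for PCR barcoding and Illumina sequencing.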
Take “GATGATTGTTCTCCCAGCTGATGAATTGTTTTACTCGAGTAAACAAATTTTCCTAATCTTTCTGTTCAAGCGCCATCTAC”: the binding signal was 1.55 RPM ratio (pull-down/input).

On to “GATGATTGTTCTCCCAGCTGATGAATTGTGGTTTTCGAGTAAACAAATTTTCCTAATCTTTCTGTTCAAGCGCCATCTAC”, for which the binding signal is 2.03 RPM ratio (pull-down/input).

Regarding “GATGATTGTTCTCCCAGCTGATGAATTTGGCCATTCGAGTAAACAAATTTTCCTAATCTTTCTGTTCAAGCGCCATCTAC”, the binding signal is 4.06 RPM ratio (pull-down/input). The value for “GATGATTGTTCTCCCAGCTGATGAATTATACTTGTCGAGTAAACAAATTTTCCTAATCTTTCTGTTCAAGCGCCATCTAC” was 1.05 RPM ratio (pull-down/input); that for “GATGATTGTTCTCCCAGCTGATGAATTGTGACAGTCGAGTAAACAAATTTTCCTAATCTTTCTGTTCAAGCGCCATCTAC” was 0.817 RPM ratio (pull-down/input); that for “GATGATTGTTCTCCCAGCTGATGAATTCTAATCATCGAGTAAACAAATTTTCCTAATCTTTCTGTTCAAGCGCCATCTAC” was 0.567 RPM ratio (pull-down/input). For “GATGATTGTTCTCCCAGCTGATGAATTTGATGTATCGAGTAAACAAATTTTCCTAATCTTTCTGTTCAAGCGCCATCTAC”, the binding signal is 4.63 RPM ratio (pull-down/input).

As to “GATGATTGTTCTCCCAGCTGATGAATTGTGTCGTTCGAGTAAACAAATTTTCCTAATCTTTCTGTTCAAGCGCCATCTAC”, the binding signal was 2.73 RPM ratio (pull-down/input). The value for “GATGATTGTTCTCCCAGCTGATGAATTTTGCGATTCGAGTAAACAAATTTTCCTAATCTTTCTGTTCAAGCGCCATCTAC” was 2.4 RPM ratio (pull-down/input); that for “GATGATTGTTCTCCCAGCTGATGAATTTGTTGTATCGAGTAAACAAATTTTCCTAATCTTTCTGTTCAAGCGCCATCTAC” was 7.55 RPM ratio (pull-down/input); that for “GATGATTGTTCTCCCAGCTGATGAATTGCTTATATCGAGTAAACAAATTTTCCTAATCTTTCTGTTCAAGCGCCATCTAC” was 1.61 RPM ratio (pull-down/input). Consider “GATGATTGTTCTCCCAGCTGATGAATTCATCTCATCGAGTAAACAAATTTTCCTAATCTTTCTGTTCAAGCGCCATCTAC”, for which the binding signal is 0.393 RPM ratio (pull-down/input). The value for “GATGATTGTTCTCCCAGCTGATGAATTAAAGAATTCGAGTAAACAAATTTTCCTAATCTTTCTGTTCAAGCGCCATCTAC” was 0.677 RPM ratio (pull-down/input); that for “GATGATTGTTCTCCCAGCTGATGAATTGACGTAGTCGAGTAAACAAATTTTCCTAATCTTTCTGTTCAAGCGCCATCTAC” was 0.381 RPM ratio (pull-down/input). The value for “GATGATTGTTCTCCCAGCTGATGAATTCCGCGCCTCGAGTAAACAAATTTTCCTAATCTTTCTGTTCAAGCGCCATCTAC” was 1.68 RPM ratio (pull-down/input); that for “GATGATTGTTCTCCCAGCTGATGAATTGCTGTTTTCGAGTAAACAAATTTTCCTAATCTTTCTGTTCAAGCGCCATCTAC” was 2.65 RPM ratio (pull-down/input).

“GATGATTGTTCTCCCAGCTGATGAATTTGTTTGTTCGAGTAAACAAATTTTCCTAATCTTTCTGTTCAAGCGCCATCTAC”: the binding signal is 7.56 RPM ratio (pull-down/input). Regarding “GATGATTGTTCTCCCAGCTGATGAATTACTCCAGTCGAGTAAACAAATTTTCCTAATCTTTCTGTTCAAGCGCCATCTAC”, the binding signal is 0.213 RPM ratio (pull-down/input). Take “GATGATTGTTCTCCCAGCTGATGAATTGCAGCATTCGAGTAAACAAATTTTCCTAATCTTTCTGTTCAAGCGCCATCTAC”: the binding signal was 5.93 RPM ratio (pull-down/input). The value for “GATGATTGTTCTCCCAGCTGATGAATTTGTTTTCTCGAGTAAACAAATTTTCCTAATCTTTCTGTTCAAGCGCCATCTAC” was 7.21 RPM ratio (pull-down/input); that for “GATGATTGTTCTCCCAGCTGATGAATTTCGCAAATCGAGTAAACAAATTTTCCTAATCTTTCTGTTCAAGCGCCATCTAC” was 0.634 RPM ratio (pull-down/input); that for “GATGATTGTTCTCCCAGCTGATGAATTTGTGTAATCGAGTAAACAAATTTTCCTAATCTTTCTGTTCAAGCGCCATCTAC” was 4.48 RPM ratio (pull-down/input).

(Values after article PMC12820563, “FoxP3 forms a head-to-head dimer in vivo and stabilizes its multimerization on adjacent microsatellites”.)
